# Experimental data taken from PubChem BioAssay (NCI).
# About 83,000 compounds went through this panel and 20% of them were active in at least one assay; those are over-represented in the sample as a whole.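 For each line, cells grew in 96-well plates with the test compound present at a single concentration for 48 hours.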 A number with no mark means an inactive call. Activity calls are given as the source filed them. Rule for the calls: active = growth percent below 10; inactive = the rest.
# Experiments:
# Experiment in all cases: NCI-60 one-dose screen, 48 h (100 = growth as untreated, 0 = no growth, -100 = all killed)
# Conditions in all cases: 10 µM unless noted
# NCI-H322M lung = tested on: NCI-H322M lung
# HOP-62 NSCLC = tested on: HOP-62 NSCLC
# NCI-H460 lung = tested on: NCI-H460 lung
# HOP-92 NSCLC = tested on: HOP-92 NSCLC
# NCI-H522 lung = tested on: NCI-H522 lung
# A549/ATCC NSCLC = tested on: A549/ATCC NSCLC
# 786-0 renal = tested on: 786-0 renal
# COLO 205 colon = tested on: COLO 205 colon
# DU-145 prostate = tested on: DU-145 prostate
SMILES,growth (NCI-H322M lung),growth (HOP-62 NSCLC),growth (NCI-H460 lung),growth (HOP-92 NSCLC),growth (NCI-H522 lung),growth (A549/ATCC NSCLC),growth (786-0 renal),growth (COLO 205 colon),growth (DU-145 prostate)
NC(=O)c1c(NC(=O)c2ccc(C3CCCCC3)cc2)sc2c1CCC(=O)C2,97.8%,56.4%,15.8%,-15.4% (active),-2.16% (active),10.8%,26.3%,-36.1% (active),49.2%
O=C1c2c(c3c4cc(Br)ccc4[nH]c3c3ccc4ccccc4c23)C(=O)N1CCO,96.8%,96.3%,62.5%,103%,76.5%,91.7%,100%,92%,103%
Cn1c(SCC(=O)Nc2ccc(-c3nc4ccc([N+](=O)[O-])cc4[nH]3)cc2)nc2ccccc2c1=O,68.6%,94.9%,82.3%,59.5%,74.1%,89.5%,81.5%,98.4%,90.6%
Cc1ccccc1NC(=O)/C=C/c1ccc(OCCOc2ccc3c(C)cc(=O)oc3c2)cc1,92.2%,110%,91.8%,93.1%,85.1%,95.7%,110%,103%,100%
CCN1C(=S)N(c2ccccc2)C2NC(=O)N(/N=C/C=C/c3ccccc3OC)C21 (stereo not drawn),94.9%,80.6%,89.2%,72.3%,89%,87.9%,96.1%,122%,101%
COc1ccc(N/N=C/c2c(-c3ccc(S(C)(=O)=O)cc3)nc3ccccn23)cc1,50%,57.4%,21.8%,23%,3.48% (active),36.9%,48%,55.1%,40.1%
CN(C)CCCOc1c2ccccc2nc2c1oc1ccc(Cl)cc12,-9.94% (active),14.2%,4.37% (active),3.66% (active),-57.1% (active),-2.75% (active),7.33% (active),-24.5% (active),-1.68% (active)
Nc1c(C(=O)Nc2ccc(Cl)cc2)sc2nc(-c3cnccn3)cc(-c3cccs3)c12,70.2%,44.4%,63.1%,52.6%,93%,68.8%,71.2%,95.7%,70.3%
O=C1C2=C(C(=O)c3c(O)cccc31)C(c1ccco1)c1sc(=O)[nH]c1S2 (stereo not drawn),-97.7% (active),-72.2% (active),-4% (active),69.5%,-5.29% (active),-47.7% (active),62.3%,-89.4% (active),-93.9% (active)
N#Cc1c(-c2ccc(Cl)cc2)nc(SCc2ccc([N+](=O)[O-])cc2)nc1N1CCNCC1,40.5%,57.1%,-66.6% (active),-8.29% (active),64.1%,5.31% (active),-50% (active),-82% (active),0.384% (active)
COc1cc(/C=C/C(=O)c2ccc(C)cc2)ccc1Oc1nc(NCCO)nc(N2CCOCC2)n1,102%,104%,69.2%,63.6%,76.9%,97%,-50.7% (active),107%,87%
CC(C)Sc1nc(Nc2ccc(S(N)(=O)=O)cc2)c(C#N)c(-c2ccc(F)cc2)n1,,,,,73.5%,,,79%,25.1%
COc1cc(OC)c(C2SCC(=O)N2Nc2ncnc3ccccc23)cc1OC (stereo not drawn),96.4%,100%,111%,147%,98.9%,104%,104%,113%,106%
CC1=C(C)C(=O)C(Nc2cccc(C(F)(F)F)c2)=C(Cl)C1=O,101%,91%,94.9%,48.9%,17.7%,96.8%,102%,102%,99.7%
CC(C)(C)Nc1nc2c(OCCc3ccccc3)cccn2c1-c1ccc(O)cc1,89.9%,80.3%,45.8%,28.3%,57.5%,48.6%,73.3%,85.6%,97.3%
CCCSc1nc(Nc2ccc(/C(C)=N\NC(N)=S)cc2)c(C#N)c(-c2ccc(OC)cc2)n1,80.8%,31.6%,42.8%,-20.9% (active),89%,60.6%,5.18% (active),113%,52.2%

SMILES,growth (NCI-H322M lung),growth (HOP-62 NSCLC),growth (NCI-H460 lung),growth (HOP-92 NSCLC),growth (NCI-H522 lung),growth (A549/ATCC NSCLC),growth (786-0 renal),growth (COLO 205 colon),growth (DU-145 prostate)
CCOC(=O)c1c(Nc2ccccc2)nn2c(N)c(C#N)c(-c3ccc(F)cc3)nc12,101%,91.7%,86.8%,99.5%,90.5%,96.1%,80.8%,93.4%,83.2%
CN(C)CCCNc1c2ccc(Cl)cc2nc2c1oc1ccc(Cl)cc12,2.57% (active),47.7%,-31.2% (active),21.8%,16.7%,-38.4% (active),-85.3% (active),34.2%,-48.8% (active)
COc1cccc(OC)c1-c1nnn(C)c1C(=S)N1CCN(c2ccc([N+](=O)[O-])cc2Cl)CC1,82.6%,106%,101%,80.3%,93.6%,92.9%,92.1%,107%,100%
COc1ccc(CNS(=O)(=O)/N=C2\NC(=O)NC2=C(Cl)Cl)cc1,37.1%,46.9%,19%,-2.17% (active),2.05% (active),25.7%,28.8%,55.4%,27.9%
CCCC(=O)NC(c1ccc2c(c1)OC(F)(F)O2)c1cc(C)c2cccnc2c1O (stereo not drawn),34.2%,15.9%,-4.44% (active),33.5%,18.2%,16.5%,0.74% (active),21.1%,26%
COc1ccc(-c2nc3ccc(-c4nnc(SCC(=O)Nc5ccc(C(C)=O)cc5)o4)cc3[nH]2)cc1,110%,113%,103%,114%,103%,112%,105%,113%,110%
CN(C)CCCOc1c2ccc(Cl)cc2nc2c1oc1ccccc12,-13.1% (active),7.02% (active),7.64% (active),-4.3% (active),-39.6% (active),10%,6.22% (active),-59.3% (active),5.28% (active)
COc1ccc(-c2nc3ccc(-c4nnc(SCC(=O)Nc5ccc(C(=O)/C=C/c6ccccc6)cc5)o4)cc3[nH]2)cc1OC,102%,101%,106%,98.4%,98.4%,102%,99.3%,115%,107%
Clc1ccc2c(NCCCN3CCOCC3)c3oc4ccccc4c3nc2c1,37.8%,66.5%,13.8%,48.7%,43.1%,44.3%,28.3%,29.9%,31.3%
NS(=O)(=O)c1ccc(Nc2nc(Nc3ccccc3)nc(-n3nc(-c4ccccc4)cc3-c3ccccc3)n2)cc1,57.2%,63.7%,5.81% (active),26.8%,58.5%,25.9%,20.1%,9.92% (active),32.3%
O=c1/c(=C\c2ccc(-c3ccccc3)o2)sc2nc(-c3ccccc3)nn12,105%,92.8%,106%,90%,98.3%,103%,99.2%,117%,107%
CN1CCN(Cc2ccc(NC(=O)c3cncc(C#Cc4cnc5[nH]ncc5c4)c3)cc2C(F)(F)F)CC1,45.8%,50.8%,11.1%,-12.2% (active),50.9%,34.3%,45.7%,21.1%,32.8%
O=C(CN1CCOCC1)NNc1ncnc2ccccc12,102%,115%,108%,51.5%,-61% (active),105%,58.9%,102%,102%
Cc1cc2nc3c4cc(Cl)ccc4n(CC(=O)NCCN(C)C)c3nc2cc1C,83.7%,73.7%,-69.9% (active),57.1%,91.8%,89.4%,-92.4% (active),76.8%,94.4%
c1ccc2c(NCCCn3ccnc3)c3oc4ccccc4c3nc2c1,-13.4% (active),19.5%,-19.3% (active),-23.7% (active),-23.1% (active),10.5%,2.46% (active),-30.9% (active),-17.2% (active)
